Compound activity as filed in PubChem BioAssay.
L3MBTL1 block = L3MBTL1 (human) inhibition | AlphaScreen L3MBTL1–H3K9me1 peptide binding | Potency, µM (doses to about 57.1 µM), inactives show top-dose activity, negative = inhibition, usual class: inhibitors | 230,000 compounds, 0.66% hits | AID 485360; further: on the % scale 0 is the no-effect control and ±100 the full control effect; nearly all actives have a fitted effect of over 60% in size
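Read-out is AlphaScreen signal from streptavidin donor and nickel chelate acceptor beads (10 ug/mL final each) bridging L3MBTL1 (50 nM) and biotinylated K9-monomethylated H3(1-15) peptide (75 nM), after 30 min compound exposure at room temperature.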
G9a block = inhibitors of human histone lysine methyltransferase G9a. Q96KQ7. 350,000 compounds, 8.8% hits. Potency, µM (highest dose often 102 µM), for inactives: top-dose activity, negative = inhibition, hits mostly inhibitors. G9a H3K9 monomethylation, AlphaScreen, 2 h; further: on the % scale 0 is the no-effect control and ±100 the full control effect; nearly all actives have a fitted effect of over 75% in size
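Enzyme 20 nM + cpd, 15 min RT; add b-H3K9 pep 500 nM / SAM 20 uM; 2 h RT; anti-H3K9me1 Ab 0.5 ug/mL + SA donor / anti-rabbit acceptor beads 20 ug/mL each, 10 min; AlphaScreen read.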
GLS inh = blocks human kidney-isoform glutaminase activity. O94925. GLS enzymatic activity, qHTS titration. Potency, µM (top dose mostly 45.5 µM), for the others: at the top dose activity change, negative = inhibition, usual class: inhibitors. 410,000 compounds, 0.21% hits; further: on the % scale 0 is the no-effect control and ±100 the full control effect
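Glutamate formation by hKGA was monitored fluorometrically using coupled glutamate oxidase, HRP and Amplex Red. Substrate was added as 1 mM L-glutamine solution; incubation was 30 min at RT after an initial read.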
JMJD2A Tudor = inhibitors of human JMJD2A Tudor domain; O75164; AlphaScreen JMJD2A-Tudor / H3K4me3 peptide binding; Potency, µM (series often up to 114 µM), for inactives: at the highest dose activity change, negative = inhibition, hits mostly inhibitors; 390,000 compounds, 4.4% hits; AID 504339; further: on the % scale 0 is the no-effect control and ±100 the full control effect; nearly all actives have a fitted effect of over 50% in size
HP1b chromo inh = HP1-beta chromodomain-methylated histone interaction inhibition; AlphaScreen HP1-beta / biotin-H3K9me3 peptide binding; Potency, µM (doses to about 114 µM), for the others: top-dose activity change, negative = inhibition, most hits filed as inhibitors; 390,000 compounds, 0.56% hits; AID 540317; further: nearly all actives have a fitted effect of over 70% in size
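HP1-beta protein (50 nM final) preincubated 30 min at room temperature with biotinylated H3(1-18)K9me3 peptide (50 nM) in PBS pH 7.4, 0.01% Tween-20, then compound added for 30 min. AlphaScreen streptavidin donor/nickel chelate acceptor beads (10 ug/mL final), 30 min dark, luminescence read.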
BAZ2B block = blocks human BAZ2B. Potency, µM (series often up to 114 µM), inactives show at the highest dose activity change, negative = inhibition, hits mostly inhibitors. AID 504333. 360,000 compounds, 4.4% hits. Q9UIF8. AlphaScreen BAZ2B-H3K14Ac peptide displacement; further: on the % scale 0 is the no-effect control and ±100 the full control effect; nearly all actives have a fitted effect of over 60% in size
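AlphaScreen displacement of biotin-H3(5-23)K14Ac peptide (50 nM final) from BAZ2B (50 nM final) in PBS pH 7.4, 0.01% Tween-20; complex preformed 30 min RT, then compounds (top 110 uM) 30 min RT, beads 20 min dark.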
* hit, by the source's call; ? = inconclusive; nt = no result given; ! = not active in a repeat; [ ] = another dose, or the depositor's remark. Rows were chosen to be rich in hits. Some 10% of all compounds tested hit in one or more screens of this group. The call rests on the fitted dose curve; in most records, active means well fitted curve in the direction sought with a large enough effect; inconclusive means small, poorly fitted or top-dose-only effect, or another doubt; inactive means no such curve, though single readings can be large; an effect the other way counts as inactive or inconclusive. Potency means the concentration at half of the fitted maximal effect.

SMILES	L3MBTL1 block	G9a block	GLS inh	JMJD2A Tudor	HP1b chromo inh	BAZ2B block
CCCC(=O)N1CCc2cc(-c3nc(N)sc3C)ccc21	-4%	40µM*	5%	-17%	-27%	-7%
CN(C)c1ccc(-n2c(CCC(=O)O)ccc2-c2ccccc2)cc1	nt	11µM*	16%	50µM*	?	28µM*
C=C1C=CS(=O)(=O)N(C(C)C(=O)OC)C1 (stereo not given)	nt	nt	nt	-10%	33%	nt
O=S(=O)(O)c1cc(O)c2c(O)c(N=Nc3cc(Cl)ccc3O)c(S(=O)(=O)O)cc2c1	nt	10µM*	25%	10µM*	20µM*	11µM*
COc1ccc(S(=O)(=O)c2c(O)c3ccc(C(=O)NCc4ccccc4)cc3[nH]c2=O)cc1	nt	-38%[59 µM]	8%	-9%	24%	?
C=CCn1c(Cc2ccccc2)nnc1SCc1nc2ccccc2c(=O)[nH]1	9%	50µM*	-1%	-4%	55%	3%
Cc1cc(C)cc(OC(C)C(=O)Nc2ccccc2C(=O)NCc2cccnc2)c1 (stereo not given)	nt	50µM*	-3%	-25%	27%	-29%
Cc1ccc(-n2c(O)c(C=NC3CCS(=O)(=O)C3)c3ccccc3c2=O)cc1C (stereo not given)	nt	6%[59 µM]	0%	-20%	9%	-30%
COc1ccc(Cl)cc1NC(=O)[C@H]1O[C@@H]2OC(C)(C)O[C@@H]2[C@H]2OC(C)(C)O[C@H]21	nt	4%[59 µM]	-4%	-13%	62%	-15%
CCCN1CNc2c(c(=O)[nH]c(=S)n2CCc2cccc(Cl)c2)C1	nt	nt	nt	-13%	28%	nt
CSC1=C(C#N)C(c2ccc(Cl)cc2)C2=C(CC(C)(C)CC2=O)N1 (stereo not given)	4%	?	-6%	1%	65%	11%
CCOC(=O)C1CCCN(Cc2nc(N)nc(Nc3ccc(Cl)cc3)n2)C1 (stereo not given)	nt	?	-15%	18%[11.4 µM]	32%	50µM*
Cc1ccc(CN2CCCn3nc(C(=O)NCc4ccc(OC(C)C)cc4)cc3C2=O)cc1	nt	2%[59 µM]	-6%	-25%	-6%	-1%
Cc1cn2c(=O)cc(COc3ccc(NC(=O)COc4ccccc4)cc3)nc2s1	nt	-1%[59 µM]	-8%	-9%	34%	-21%
Cc1ccc(C(=O)N/C(=C\c2ccc(-c3ccc(Br)cc3)o2)C(=O)NCCCN(C)C)cc1	-13%	-50%	5%	-35%	-7%	-37%
COc1cc(-c2nnc(SCC(=O)NC3CCCC3)n2C)cc(OC)c1O	nt	79µM*	7%	-2%	51%	-8%
COc1ccc(C(=O)OCC(=O)NC2CC2)cc1S(=O)(=O)N(C)Cc1ccccc1	15%	50µM*	0%	-4%	36%	-2%
O=c1[nH]c(CN2CCc3ccccc32)nc2scc(-c3cccs3)c12	-43%	18µM*	11%	-28%	5%	-14%
COc1ccc(-c2ccc(/C=C3/C(=N)N4C(C)=CSC4=NC3=O)o2)c([N+](=O)[O-])c1	-1%	7.1µM*	-9%	?	-30%	?
CCn1c(CCNC(=O)c2ccc(Cl)cc2)n[nH]c1=S	nt	?	4%	10µM*	21%	5%
COc1cc(NC(=O)Cn2c(=O)ccc3cc(S(=O)(=O)N4CCCC4)ccc32)cc(OC)c1	nt	6%[59 µM]	-7%	-15%	23%[57 µM]	-14%
Cc1[nH]c2ccc(C(=O)NCCN3CCCCCC3)cc2c1C	nt	50µM*	6%	?	2%[57 µM]	-30%[57.1 µM]
CCOC(=O)C1CCN(C(=O)c2oc3ccc(S(=O)(=O)N4CC(C)CC(C)C4)cc3c2C)CC1 (stereo not given)	-7%	14µM*	-11%	-5%	14%	-1%
CCOC(=O)C1=C(N)n2c(s/c(=C\c3ccco3)c2=O)=C(C(=O)OC(C)C)C1c1ccco1 (stereo not given)	-3%	28µM*	12%	?	-29%	?
Clc1ccc(OCCCn2ccnc2)c(Br)c1	-18%	3.5µM*	10%	5.6µM*	16µM*	32µM*
SMILES	L3MBTL1 block	G9a block	GLS inh	JMJD2A Tudor	HP1b chromo inh	BAZ2B block
COC(=O)c1ccccc1S(=O)(=O)N1CCC(C(=O)OCC(=O)c2ccccc2OC)CC1	22%	40µM*	-6%	-14%	28%	-31%
S=C(NC1CCCC1)N1CCN(c2ccccn2)CC1	3%	3%	6%	-20%	10%	4%
CC(=O)NCCNc1ncnc2ccc(-c3ccccc3C#N)cc12	nt	17%[0.501 µM]	nt	nt	nt	nt
COC(=O)C1=C(C)N(CCc2ccc(OC)c(OC)c2)C(=O)/C1=C\c1ccc(O)cc1	-1%	10µM*	-2%	?	-13%	?
CCOc1ccc(N(C(=O)c2ccc(OC)cc2)S(=O)(=O)c2ccc3c(c2)n(C)c(=O)n3C)cc1	nt	-40%[59 µM]	-6%	?	5%	?
COc1ccc(Br)cc1CNc1ccccc1	3%	22µM*	4%	18µM*	?	50µM*
O=C(COC(=O)c1ccc(O)cc1)Nc1ccc(N2CCCCC2)cc1	nt	45µM*	40%	?	-19%	?
CN(Cc1ccccc1)C(=O)CN1C(=O)CSc2ccc(S(=O)(=O)N3CCOCC3)cc21	nt	0%[59 µM]	-9%	-19%	-15%	5%
O=C(OCC#CCSc1nnc(-c2cccc3ccccc23)o1)c1ccc(C(F)(F)F)cc1	nt	nt	nt	7%	nt	nt
CCn1c(O)c(C=Nc2ccccc2)sc1=O	-4%	-31%	13%	-21%	40%	-21%
Cc1ccc(Cn2cc(CCC(=O)O)c3ccccc32)cc1	nt	45µM*	11%	-2%	14%	-25%
COCCn1c(C)cc2c(c1=O)C(c1ccccc1F)C(C#N)=C(N)O2 (stereo not given)	-3%	-1%[12.7 µM]	1%	-6%	28%	6%
CSc1ncc(C(=O)Nc2c(C)cccc2C)c(-c2ccccc2)n1	nt	-8%[59 µM]	-1%	-32%	17%	-6%
CCc1nnc(NC(=O)C2Cc3ccccc3CN2S(=O)(=O)c2cccs2)s1 (stereo not given)	-15%	14µM*	3%	-34%	30%	-1%
O=c1cc(CO)oc(CN2CCN(c3cccc(C(F)(F)F)c3)CC2)c1O	nt	?	25%	-16%	24%	?
CCOc1cc(C(=O)N2CC(=O)Nc3ccc(F)cc3C2c2ccccc2)cc(OCC)c1OCC (stereo not given)	nt	10%[59 µM]	2%	-21%	10%	3%
N[C@@H](CSCCCO)C(=O)O	nt	5%[59 µM]	-12%	nt	nt	nt
